# “And” between values parts separate entries of the source, which are not always exact repeats. Equal values may be shown once. Some compounds were tested as several samples or in several runs, with calls that do not always agree. The source made the active and inactive calls. The calls were made as follows: active = hit-call score of the fitted dose curve at least 0.9, where 1 is the maximum; inactive = score below 0.9.
# Experiments:
# [1] = read-out: Macrophage colony-stimulating factor (MCSF), CSF1 (gene 1435); assay: BSK_hDFCGF_MCSF: BioMAP Diversity Plus: hDFCGF Assay for Macrophage colony-stimulating factor (MCSF) Biomarker Activity (AID 2283060); details: primary human foreskin fibroblasts; actives raise or lower the signal
# How it was run: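 ELISA read-out of M-CSF in human dermal foreskin fibroblast cultures, 24 h after chemical dosing; gain or loss of signal fitted bidirectionally relative to DMSO baseline.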
# [2] = BSK_hDFCGF_SRB: Viability Assessment in the BioMAP Diversity Plus: hDFCGF Assay (AID 2283061); details: primary human foreskin fibroblasts;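 also: cells exposed to compound for 24 h before the read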
# How it was run: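 Primary human foreskin fibroblasts; 24 h post-dose; fixed 10% TCA, stained 0.1% SRB, A560 read; total protein as overt cytotoxicity measure; curves fit bidirectionally vs DMSO control.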
# [3] = read-out: TIMP metallopeptidase inhibitor 1 (TIMP1), TIMP1 (gene 7076); assay: BSK_hDFCGF_TIMP1: BioMAP Diversity Plus: hDFCGF Assay for TIMP metallopeptidase inhibitor 1 (TIMP1) Biomarker Activity (AID 2283062); details: primary human foreskin fibroblasts; actives raise or lower the signal
# How it was run: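 ELISA readout of TIMP-1 from human dermal foreskin fibroblast cultures 24 h post-dosing. Curves were fitted in both directions against DMSO baseline, with SRB total-protein staining in parallel cultures as a cytotoxicity check.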
# [4] = read-out: Monokine induced gamma interferon (MIG), CXCL9 (gene 4283); assay: BSK_hDFCGF_MIG: BioMAP Diversity Plus: hDFCGF Assay for Monokine induced gamma interferon (MIG) Biomarker Activity (AID 2283063); details: primary human foreskin fibroblasts; actives raise or lower the signal
# How it was run: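 Fibroblasts (human foreskin, primary) dosed, 24 h, MIG by ELISA; fit bidirectional vs DMSO.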
# [5] = read-out: Vascular cell adhesion molecule 1 (VCAM1), VCAM1 (gene 7412); assay: BSK_hDFCGF_VCAM1: BioMAP Diversity Plus: hDFCGF Assay for Vascular cell adhesion molecule 1 (VCAM1) Biomarker Activity (AID 2283065); details: primary human foreskin fibroblasts; actives raise or lower the signal;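 as to AC50: VCAM-1 protein level quantified by ELISA after 24 h chemical exposure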
# How it was run: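 ELISA read-out of VCAM-1 on human skin fibroblasts, 24 h post-dose; gain or loss of signal fitted bidirectionally against DMSO baseline.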
# [6] = read-out: Intercellular Adhesion Molecule 1 (ICAM1), ICAM1 (gene 3383); assay: BSK_KF3CT_ICAM1: BioMAP Diversity Plus: KF3CT Assay for Intercellular Adhesion Molecule 1 (ICAM1) Biomarker Activity (AID 2283067); details: primary human keratinocytes with fibroblasts; actives raise or lower the signal
# How it was run: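 ELISA readout of ICAM-1; KF3CT human skin co-culture (keratinocytes + foreskin fibroblasts), 24 h post-dose; gain/loss fit vs DMSO baseline.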
# [7] = read-out: Interferon-gamma inducible Protein 10 (IP10), CXCL10 (gene 3627); assay: BSK_KF3CT_IP10: BioMAP Diversity Plus: KF3CT Assay for Interferon-gamma inducible Protein 10 (IP10) Biomarker Activity (AID 2283068); details: primary human keratinocytes with fibroblasts; actives raise or lower the signal
# How it was run: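 ELISA read-out of IP-10 after 24 h chemical dosing of human skin primary co-culture (keratinocytes, foreskin fibroblasts). Gain or loss of signal relative to DMSO, bidirectional curve fit.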
# [8] = BSK_KF3CT_SRB: Viability Assessment in the BioMAP Diversity Plus: KF3CT Assay (AID 2283069); details: primary human keratinocytes with fibroblasts;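 also: total protein by sulforhodamine B staining as a cytotoxicity measure; read 24 h after compound addition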
# How it was run: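 Human keratinocyte and foreskin fibroblast co-culture exposed to chemical for 24 h. Total protein measured in parallel cultures by 0.1% sulforhodamine B staining after 10% TCA fixation, read at 560 nm; bidirectional fit relative to DMSO.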
# [9] = read-out: Interleukin-1 alpha (IL1a), IL1A (gene 3552); assay: BSK_KF3CT_IL1a: BioMAP Diversity Plus: KF3CT Assay for Interleukin-1 alpha (IL1a) Biomarker Activity (AID 2283070); details: primary human keratinocytes with fibroblasts; actives raise or lower the signal
# How it was run: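 Primary human keratinocyte plus foreskin fibroblast co-culture, dosed and measured at 24 h in 96-well plates. IL-1a level quantified by ELISA; bidirectional fit relative to DMSO.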
# [10] = read-out: TIMP metallopeptidase inhibitor 2 (TIMP2), TIMP2 (gene 7077); assay: BSK_KF3CT_TIMP2: BioMAP Diversity Plus: KF3CT Assay for TIMP metallopeptidase inhibitor 2 (TIMP2) Biomarker Activity (AID 2283071); details: primary human keratinocytes with fibroblasts; actives raise or lower the signal
# How it was run: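 Cells: human keratinocytes co-cultured with foreskin fibroblasts. Treat with chemical, 24 h. Measure TIMP-2 by ELISA; fit curves bidirectionally vs DMSO baseline.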
# [11] = read-out: Transforming growth factor beta 1 (TGFb1), TGFB1 (gene 7040); assay: BSK_KF3CT_TGFb1: BioMAP Diversity Plus: KF3CT Assay for Transforming growth factor beta 1 (TGFb1) Biomarker Activity (AID 2283072); details: primary human keratinocytes with fibroblasts; actives raise or lower the signal
# How it was run: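 Primary human skin cells (keratinocytes, foreskin fibroblasts) were co-cultured, exposed to test chemical and sampled at 24 h. TGF-b1 levels were measured by ELISA and fitted bidirectionally relative to DMSO.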
# [12] = read-out: C-C motif chemokine 2 (Homo sapiens) (UniProt P13500); assay: BSK_KF3CT_MCP1: BioMAP Diversity Plus: KF3CT Assay for Monocyte Chemoattractant Protein 1 (MCP1/CCL2) Biomarker Activity (AID 2283073); details: primary human keratinocytes with fibroblasts; actives raise or lower the signal
# How it was run: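 KF3CT skin co-culture (keratinocytes/foreskin fibroblasts), 24 h post-dose; MCP-1 by ELISA; gain/loss of signal fit bidirectionally vs DMSO baseline.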
# [13] = read-out: Matrix Metallopeptidase 9 (MMP9), MMP9 (gene 4318); assay: BSK_KF3CT_MMP9: BioMAP Diversity Plus: KF3CT Assay for Matrix Metallopeptidase 9 (MMP9) Biomarker Activity (AID 2283074); details: primary human keratinocytes with fibroblasts; actives raise or lower the signal;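 as to AC50: MMP9 protein level quantified by ELISA in the co-culture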
# How it was run: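 Human keratinocyte and foreskin fibroblast co-culture exposed to chemicals for 24 h; MMP9 biomarker measured by ELISA, bidirectional fitting relative to DMSO; cytotoxicity tracked by SRB total protein staining in parallel cultures.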
# [14] = read-out: urokinase plasminogen activator (uPA), PLAU (gene 5328); assay: BSK_KF3CT_uPA: BioMAP Diversity Plus: KF3CT Assay for urokinase plasminogen activator (uPA) Biomarker Activity (AID 2283075); details: primary human keratinocytes with fibroblasts; actives raise or lower the signal
# How it was run: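 Primary human keratinocyte/foreskin fibroblast co-culture exposed to chemical; uPA measured by ELISA at 24 h. Bidirectional fit versus DMSO, with parallel SRB total-protein staining for cytotoxicity.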
# [15] = read-out: CD40, CD40 (gene 958); assay: BSK_LPS_CD40: BioMAP Diversity Plus: LPS Assay for CD40 Biomarker Activity (AID 2283076); details: primary human HUVEC with PBMC; actives raise or lower the signal
# How it was run: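 ELISA readout of CD40 in HUVEC/PBMC co-culture (BSK_LPS system), 24 h post-dosing; bidirectional curve fit, DMSO baseline; parallel SRB total-protein staining for cytotoxicity.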
# [16] = read-out: E-selectin (Homo sapiens) (UniProt P16581); assay: BSK_LPS_Eselectin: BioMAP Diversity Plus: LPS Assay for Eselectin Biomarker Activity (AID 2283077); details: primary human HUVEC with PBMC; actives raise or lower the signal
# How it was run: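 ELISA readout of E-selectin, 24 h post-dose, HUVEC + PBMC co-culture (LPS system). Gain or loss of signal vs DMSO baseline, bidirectional fit.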
# [17] = read-out: Interleukin-8 (IL8), CXCL8 (gene 3576); assay: BSK_LPS_IL8: BioMAP Diversity Plus: LPS Assay for Interleukin-8 (IL8) Biomarker Activity (AID 2283078); details: primary human HUVEC with PBMC; actives raise or lower the signal
# How it was run: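 HUVEC + PBMC co-culture, LPS-activated; test chemicals dosed, IL-8 read by ELISA at 24 h. Bidirectional curve fit vs DMSO baseline (gain or loss of signal).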
# [18] = BSK_LPS_SRB: Viability Assessment in the BioMAP Diversity Plus: LPS Assay (AID 2283079); details: primary human HUVEC with PBMC;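 also: total protein by sulforhodamine B absorbance as a cytotoxicity measure; measured one day after compound addition; fitted in both directions against DMSO so loss or gain of signal counts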
# How it was run: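 HUVEC + PBMC co-culture, LPS-stimulated; compound 24 h. 10% TCA fix, 0.1% SRB stain, A560. Bidirectional fit vs DMSO.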
# [19] = read-out: Matrix Metallopeptidase 1 (MMP1), MMP1 (gene 4312); assay: BSK_hDFCGF_MMP1: BioMAP Diversity Plus: hDFCGF Assay for Matrix Metallopeptidase 1 (MMP1) Biomarker Activity (AID 2283064); details: primary human foreskin fibroblasts; actives raise or lower the signal
# How it was run: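 Primary human foreskin fibroblasts exposed to chemicals for 24 h; MMP1 measured by ELISA. Cytotoxicity tracked by SRB staining in parallel cultures; bidirectional fit relative to DMSO.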
# Sequence of E-selectin (Homo sapiens) (P16581 whole entry, looked up): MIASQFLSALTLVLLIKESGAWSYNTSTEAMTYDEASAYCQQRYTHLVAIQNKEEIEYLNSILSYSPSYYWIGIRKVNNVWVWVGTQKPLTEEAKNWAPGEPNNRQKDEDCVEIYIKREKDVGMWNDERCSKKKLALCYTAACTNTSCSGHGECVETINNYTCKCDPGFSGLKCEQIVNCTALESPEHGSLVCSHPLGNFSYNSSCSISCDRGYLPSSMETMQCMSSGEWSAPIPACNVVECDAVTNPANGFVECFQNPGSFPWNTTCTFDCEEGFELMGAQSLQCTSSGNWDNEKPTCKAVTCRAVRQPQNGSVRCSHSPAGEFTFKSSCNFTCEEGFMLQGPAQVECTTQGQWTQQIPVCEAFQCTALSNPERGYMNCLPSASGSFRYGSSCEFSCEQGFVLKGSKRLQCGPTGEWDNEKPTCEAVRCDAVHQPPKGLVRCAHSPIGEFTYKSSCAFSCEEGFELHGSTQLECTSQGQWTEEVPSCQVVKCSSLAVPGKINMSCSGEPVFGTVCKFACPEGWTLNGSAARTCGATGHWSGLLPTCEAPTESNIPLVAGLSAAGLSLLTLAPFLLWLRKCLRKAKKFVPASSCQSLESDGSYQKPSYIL
smiles,measurement,setting,value
CCN(CC)c1ccc(N=Nc2ccccc2)cc1,outcome,[1],inactive
same,outcome,[2],inactive
same,outcome,[3],inactive
same,outcome,[4],inactive
same,AC50,[5],20 µM (active)
same,outcome,[6],inactive
same,outcome,[7],inactive
same,outcome,[8],inactive
same,outcome,[9],inactive
same,outcome,[10],inactive
same,outcome,[11],inactive
same,outcome,[12],inactive
same,AC50,[13],9.24 µM (active)
same,outcome,[14],inactive
same,AC50,[15],28.6 µM (active)
same,outcome,[16],inactive
same,AC50,[17],20 µM (active)
same,AC50,[18],29.6 µM (active)
OCC(O)CC(F)(F)C(F)(F)C(F)(F)C(F)(F)C(F)(F)C(F)(F)C(F)(F)C(F)(F)F (centres undefined),outcome,[1],inactive
same,outcome,[2],inactive
same,outcome,[3],inactive
same,outcome,[4],inactive
same,outcome,[19],inactive
same,outcome,[5],inactive
same,outcome,[6],inactive
same,outcome,[7],inactive
same,outcome,[8],inactive
same,outcome,[10],inactive
same,outcome,[12],inactive
same,outcome,[13],inactive
same,outcome,[14],inactive
same,outcome,[15],inactive
same,outcome,[16],inactive
same,outcome,[17],inactive
same,outcome,[18],inactive
CC1=CC2C3C=CC(C3)C2C1C (centres undefined),outcome,[1],inactive
same,outcome,[2],inactive
same,outcome,[3],inactive
same,outcome,[4],inactive
same,outcome,[19],inactive
same,outcome,[5],inactive
same,outcome,[6],inactive
same,outcome,[7],inactive
same,outcome,[8],inactive
same,outcome,[10],inactive
same,outcome,[11],inactive
same,outcome,[12],inactive
same,outcome,[13],inactive
same,outcome,[14],inactive
same,outcome,[15],inactive
same,outcome,[16],inactive
same,outcome,[17],inactive
same,outcome,[18],inactive
O=S(=O)(Cl)C(F)(F)C(F)(F)C(F)(F)C(F)(F)C(F)(F)C(F)(F)C(F)(F)C(F)(F)F,outcome,[1],inactive
same,outcome,[2],inactive
same,outcome,[3],inactive
same,outcome,[4],inactive
same,outcome,[19],inactive
same,outcome,[5],inactive
same,outcome,[6],inactive
same,AC50,[7],34.8 µM (active) and 32.5 µM (active)
same,outcome,[8],inactive
same,outcome,[9],inactive
same,outcome,[10],inactive
same,outcome,[12],inactive
same,AC50,[13],30 µM (active) and 51.1 µM (active)
same,outcome,[14],inactive
same,outcome,[15],inactive
same,outcome,[16],inactive
same,AC50,[17],30 µM (active)
same,outcome,[18],inactive
CC(C)(C)c1cc(CCC(=O)NCCCCCCNC(=O)CCc2cc(C(C)(C)C)c(O)c(C(C)(C)C)c2)cc(C(C)(C)C)c1O,outcome,[1],inactive
same,outcome,[2],inactive
same,outcome,[3],inactive
same,outcome,[4],inactive
same,outcome,[19],inactive
same,outcome,[5],inactive
same,outcome,[6],inactive
same,outcome,[7],inactive
same,outcome,[8],inactive
same,outcome,[10],inactive
same,outcome,[11],inactive
same,outcome,[12],inactive
same,outcome,[13],inactive
same,outcome,[14],inactive
same,outcome,[15],inactive
same,outcome,[16],inactive
same,outcome,[17],inactive
same,outcome,[18],inactive
COC(F)(C(F)F)C(F)(F)F (centres undefined),outcome,[1],inactive
same,outcome,[2],inactive
same,outcome,[3],inactive
same,outcome,[4],inactive
same,outcome,[19],inactive
same,outcome,[5],inactive
same,outcome,[6],inactive
same,outcome,[7],inactive
same,outcome,[8],inactive
same,outcome,[10],inactive
same,outcome,[12],inactive
same,outcome,[13],inactive
same,outcome,[14],inactive
same,outcome,[15],inactive
same,outcome,[16],inactive
same,outcome,[17],inactive
same,outcome,[18],inactive
NC(O)(C(F)(F)F)C(F)(F)F,outcome,[1],inactive
same,outcome,[2],inactive
same,outcome,[3],inactive
same,outcome,[4],inactive
same,outcome,[19],inactive
same,outcome,[5],inactive
same,outcome,[6],inactive
same,outcome,[7],inactive
same,outcome,[8],inactive
same,outcome,[10],inactive
same,outcome,[12],inactive
same,outcome,[13],inactive
same,outcome,[14],inactive
same,outcome,[15],inactive
same,outcome,[16],inactive
same,AC50,[17],5.33 µM (active)
same,outcome,[17],inactive
same,outcome,[18],inactive

# Reference: PubChem BioAssay (EPA / NIEHS)
